Measurements published in PubChem BioAssay (Tox21).
Records with an inconclusive call do not appear. Unmarked numbers belong to inactive results. The source made the active and inactive calls. Calls follow the shape of the dose curve; as a rule, active = well fitted activation curve with a large enough effect in the repeat runs; inconclusive = weak or mixed curves; inactive = flat fitted curve, though single readings scatter.

experiment: A CellTox Green Cytotoxicity Assay to monitor cytotoxicity in HEK293 cells - 8 hour (AID 1224884); conditions: CellTox Green fluorescence; series mostly up to 76.8 µM; cytotoxicity increase: at the top concentration; also: nearly all actives have a fitted effect of over 35% in size
Source text: National Center for Advancing Translational Sciences [NCATS]
NIH Chemical Genomics Center [NCGC]
U.S. Environmental Protection Agency [EPA]
National Institutes of Environmental Health Sciences [NIEHS]
National Toxicology Program [NTP]
Cell-based models are critical for drug discovery. Determining the natural cytotoxic effects resulting from test compounds is an essential research activity. A CellTox Green Cytotoxicity Assay to monitor cytotoxicity in real time of continues cell culture during 40 hours of the compound treatment was used to screen Tox21 10K library compounds in Hek293 cells. CellTox Green Cytotoxicity Assay is a nonlytic, homogeneous, biofluorescent method to measure cytotoxicity in cell culture after experimental manipulation. The assay system uses a proprietary asymmetric cyanine dye that is excluded from viable cells but preferentially stains the dead cell's DNA. […] Viable cells produce no appreciable increases in fluorescence. Therefore, the fluorescence signal produced by the binding interaction with dead cell DNA is proportional to cytotoxicity.
The mixture of Hek293 cell suspension and reagents were dispensed at 600cells/6 ul/well in 1536-well tissue culture treated black solid bottom plates using a Multidrop dispenser. After the assay plates were incubated at a 37 C/5% CO2 incubator for 5 hours, 23 nL of compounds dissolved in DMSO, positive and negative controls was transferred to the assay plate by a pintool work station. The plates were incubated at 37 C for 40 hours. The fluorescence intensity were measured at 0h, 8h, 16h, 24h, 32h and 40h time points using ViewLux plate reader during compound treatment.
% is scaled to controls: 0 for no effect and ±100 for the full control effect; potency is read from the fitted curve at half-maximal effect.

Row | Compound | cytotoxicity increase | Potency
1 | Cc1ccc(N(CC2=NCCN2)c2cccc(O)c2)cc1 | -1.3% [at 35.3 µM] | 
2 | CCC(Cl)CC(Cl)C(Cl)C(Cl)C(Cl)C(C)Cl (stereo not given) | 24.2% [at 15.8 µM] | 
3 | CC(CO)(CO)C(=O)O | -1.17% | 
4 | O=C1c2ccccc2C(=O)c2c(O)ccc(O)c21 |  | 27.5 µM (active)
5 | C=CCOC(=O)COCCC(C)C | -12.6% | 
6 | O=NN(CCCl)C(=O)NCCCl | 0.343% [at 35.3 µM] | 
7 | O=C(O)CNC(=O)c1ccccc1I | 0.516% [at 35.3 µM] | 
8 | CC(C)c1ccc(C#N)cc1 | -2.59% | 
9 | CC(C(=O)O)c1ccc(C(=O)c2cccs2)cc1 (stereo not given) | -3.44% [at 35.3 µM] | 
10 | CCC1CCC(CCC(=O)O)C1 (stereo not given) | 0.183% | 
11 | O=C(O)CCC(=O)OC[C@@H](NC(=O)C(Cl)Cl)[C@H](O)c1ccc([N+](=O)[O-])cc1 |  | 21.3 µM (active)
12 | O=C(NS(=O)(=O)/C=C/c1ccccc1)c1ccc(F)cc1Cl | 0.719% | 
13 | COc1ccc(N)c([N+](=O)[O-])c1 | -15.4% | 
14 | C=CC(=O)O | -6.11% [at 35.3 µM] | 
15 | O[C@@H](CNC[C@H](O)[C@H]1CCc2cc(F)ccc2O1)[C@@H]1CCc2cc(F)ccc2O1 |  | 23.9 µM (active)
16 | CCOC(=O)c1ccc(NC(=O)CN2CCCCC2)cc1 | -17.5% [at 35.3 µM] | 
17 | O=C(O)c1cc(Cl)cc(Cl)c1O | -1.82% | 
18 | Cc1cn([C@H]2C[C@H](F)[C@@H](CO)O2)c(=O)[nH]c1=O | -2.79% [at 35.3 µM] | 
19 | O=C(NC(Cc1cc(=O)[nH]c2ccccc12)C(=O)O)c1ccc(Cl)cc1 (stereo not given) | -16% [at 35.3 µM] | 
20 | CCCCC(CC)COS(=O)(=O)O (stereo not given) | -12% | 

Row | Compound | cytotoxicity increase | Potency
21 | CCNc1nc(N)nc(Cl)n1 | -0.843% | 
22 | CO[C@@H]1[C@@H](OC)[C@H](C)[C@@](O)(CC(=O)O)O[C@H]1[C@H](C)[C@H]1O[C@@]2(CC[C@@](C)([C@H]3CC[C@@](C)([C@@H]4O[C@@H]([C@H]5O[C@](C)(O)[C@H](C)C[C@@H]5C)C[C@@H]4OC4C[C@H](OC)[C@@H](OC)[C@H](C)O4)O3)O2)C[C@H](O)[C@H]1C (stereo not given in full) | 2.8% [at 35.3 µM] | 
23 | CC(=O)OCCC1CCCCC1 | -3.78% | 
24 | CCC(CO)(CO)CO | -0.0637% | 
25 | CCCCCCCCCCCCCOS(=O)(=O)O | 13.7% | 
26 | COC(=O)Nc1nc2ccc(C(=O)C3CC3)cc2[nH]1 | 1.86% [at 35.3 µM] | 
27 | COc1ccc(-n2nc(C(F)F)cc2-c2ccc(S(C)=O)cc2)cc1 (stereo not given) | -13.9% | 
28 | COc1cc(NC(C)CCCN)c2ncccc2c1 (stereo not given) | -3.48% [at 35.3 µM] | 
29 | CC[C@@H](CO)NCCN[C@@H](CC)CO | -4.96% [at 35.3 µM] | 
30 | CN1CCCN(C(c2ccccc2)c2ccc(Cl)cc2)CC1 (stereo not given) | 20.4% [at 35.3 µM] | 
31 | C=Cc1ccc(OC(C)=O)cc1 | 29.4% | 
32 | CC(=O)OCCC(C)CC(C)(C)C (stereo not given) | -0.717% | 
33 | O=C1[C@@H]2[C@H]3CC[C@H](C3)[C@@H]2C(=O)N1CCCCN1CCN(c2ncccn2)CC1 | -5.73% [at 35.3 µM] | 
34 | CC(C)N=C=NC(C)C | -19% | 
35 | Oc1cccc2[nH]ccc12 | 5.65% [at 35.3 µM] | 
36 | O=C(c1ccccc1)c1ccc(O)cc1 | 17.3% | 
37 | CCN(CC)C(=O)N1CCN(C)CC1 | -8.34% [at 35.3 µM] | 
38 | CCCCCCCC/C=C\CCCCCCCC(=O)OCCO | 0.737% | 
39 | CC1CCC(C(C)CS)CC1S (stereo not given) |  | 49 µM (active)
40 | Cc1ccc(NC(=O)N(C)C)cc1NC(=O)N(C)C | 1.38% | 
